In ChEMBL document CHEMBL1961873, “Compounds: GSK PKIS; Assays: Nanosyn kinase panel” (2012) one finds inhibition data, which are given here for 1 molecule.

Experiment [1] concerns the target Sphingosine kinase 1 (Homo sapiens) (UniProt Q9NYA1). The note with it: at 1 µM.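 Note: mean SPHK1 inhibition value reported from the GSK PKIS kinase panel screen.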
Experiment [2] deals with T1, Sphingosine kinase 2 (Homo sapiens) (UniProt Q9NRA0).
T1 sequence (whole entry): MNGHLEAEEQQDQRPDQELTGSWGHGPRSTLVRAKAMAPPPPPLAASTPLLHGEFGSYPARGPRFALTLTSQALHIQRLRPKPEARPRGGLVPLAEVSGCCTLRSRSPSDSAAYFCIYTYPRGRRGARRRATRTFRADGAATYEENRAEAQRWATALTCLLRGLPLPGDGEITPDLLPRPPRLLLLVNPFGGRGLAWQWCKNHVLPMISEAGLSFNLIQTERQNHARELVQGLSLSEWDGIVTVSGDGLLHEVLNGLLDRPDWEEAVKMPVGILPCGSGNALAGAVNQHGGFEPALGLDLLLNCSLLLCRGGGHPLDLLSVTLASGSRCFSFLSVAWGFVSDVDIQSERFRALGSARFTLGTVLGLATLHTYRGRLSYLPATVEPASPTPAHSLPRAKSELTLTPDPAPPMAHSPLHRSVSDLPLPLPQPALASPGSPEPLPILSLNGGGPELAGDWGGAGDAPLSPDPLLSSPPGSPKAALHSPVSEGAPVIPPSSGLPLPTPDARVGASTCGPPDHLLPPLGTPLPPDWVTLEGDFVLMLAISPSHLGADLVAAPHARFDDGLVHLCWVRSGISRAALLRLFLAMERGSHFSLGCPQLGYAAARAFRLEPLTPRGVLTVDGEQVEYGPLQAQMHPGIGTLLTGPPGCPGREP
The conditions noted are these: at 0.1 µM.

Experiment [3] has as its target T1, Sphingosine kinase 2 (Homo sapiens). The note with it: at 1 µM.
Experiment [4] addresses Casein kinase II subunit alpha (Homo sapiens) (UniProt P68400). The note with it: at 0.1 µM.
Experiment [5] has the same target. The conditions noted are these: at 1 µM.
In experiment [6] the target is T2, Inhibitor of nuclear factor kappa-B kinase subunit alpha (Homo sapiens) (UniProt O15111).
T2 sequence (whole entry): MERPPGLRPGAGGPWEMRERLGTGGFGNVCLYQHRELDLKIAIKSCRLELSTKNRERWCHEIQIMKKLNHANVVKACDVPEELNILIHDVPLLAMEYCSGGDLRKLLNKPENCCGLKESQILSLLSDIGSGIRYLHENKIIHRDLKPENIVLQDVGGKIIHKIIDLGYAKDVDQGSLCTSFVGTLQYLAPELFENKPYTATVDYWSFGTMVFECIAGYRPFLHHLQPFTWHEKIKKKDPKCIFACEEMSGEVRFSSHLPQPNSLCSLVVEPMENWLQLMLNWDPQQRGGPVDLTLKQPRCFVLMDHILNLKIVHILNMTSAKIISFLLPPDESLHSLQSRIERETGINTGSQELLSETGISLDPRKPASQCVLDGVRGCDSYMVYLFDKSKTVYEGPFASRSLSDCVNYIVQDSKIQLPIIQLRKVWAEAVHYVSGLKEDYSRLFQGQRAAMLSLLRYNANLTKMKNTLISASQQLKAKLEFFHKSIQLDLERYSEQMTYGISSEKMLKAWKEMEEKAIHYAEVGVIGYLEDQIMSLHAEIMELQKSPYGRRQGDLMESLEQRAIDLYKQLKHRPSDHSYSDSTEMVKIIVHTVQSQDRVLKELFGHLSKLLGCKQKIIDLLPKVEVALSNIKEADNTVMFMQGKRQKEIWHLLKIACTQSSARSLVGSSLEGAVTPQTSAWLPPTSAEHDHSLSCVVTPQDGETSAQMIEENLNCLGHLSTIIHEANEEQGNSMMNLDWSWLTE
The note with it: at 0.1 µM.

Experiment [7] concerns the target T2, Inhibitor of nuclear factor kappa-B kinase subunit alpha (Homo sapiens). The conditions noted are these: at 1 µM.
The target of experiment [8] is T3, Inhibitor of nuclear factor kappa-B kinase subunit beta (Homo sapiens) (UniProt O14920).
T3 sequence (whole entry): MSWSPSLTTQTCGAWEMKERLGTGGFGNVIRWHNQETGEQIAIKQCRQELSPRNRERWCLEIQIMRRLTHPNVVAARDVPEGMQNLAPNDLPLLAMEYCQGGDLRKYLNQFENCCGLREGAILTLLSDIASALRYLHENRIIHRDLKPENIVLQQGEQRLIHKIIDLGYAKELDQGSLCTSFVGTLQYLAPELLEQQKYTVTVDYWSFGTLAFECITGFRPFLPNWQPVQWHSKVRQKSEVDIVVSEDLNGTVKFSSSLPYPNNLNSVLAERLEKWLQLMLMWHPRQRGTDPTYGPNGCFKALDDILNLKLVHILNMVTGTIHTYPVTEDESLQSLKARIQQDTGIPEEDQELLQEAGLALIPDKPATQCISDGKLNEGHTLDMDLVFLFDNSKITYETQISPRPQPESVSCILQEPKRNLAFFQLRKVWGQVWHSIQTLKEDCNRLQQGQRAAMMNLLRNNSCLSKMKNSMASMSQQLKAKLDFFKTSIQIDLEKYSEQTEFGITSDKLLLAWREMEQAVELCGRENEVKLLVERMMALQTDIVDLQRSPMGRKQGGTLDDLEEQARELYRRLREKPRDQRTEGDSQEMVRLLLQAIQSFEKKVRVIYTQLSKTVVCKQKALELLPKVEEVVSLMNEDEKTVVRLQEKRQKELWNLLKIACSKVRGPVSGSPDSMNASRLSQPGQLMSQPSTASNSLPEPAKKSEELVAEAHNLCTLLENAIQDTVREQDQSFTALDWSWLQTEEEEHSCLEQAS
The conditions noted are these: at 0.1 µM.

Experiment [9] concerns the target T3, Inhibitor of nuclear factor kappa-B kinase subunit beta (Homo sapiens). The conditions noted are these: at 1 µM.
Experiment [10] has as its target T4, Inhibitor of nuclear factor kappa-B kinase subunit epsilon (Homo sapiens) (UniProt Q14164).
T4 sequence (whole entry): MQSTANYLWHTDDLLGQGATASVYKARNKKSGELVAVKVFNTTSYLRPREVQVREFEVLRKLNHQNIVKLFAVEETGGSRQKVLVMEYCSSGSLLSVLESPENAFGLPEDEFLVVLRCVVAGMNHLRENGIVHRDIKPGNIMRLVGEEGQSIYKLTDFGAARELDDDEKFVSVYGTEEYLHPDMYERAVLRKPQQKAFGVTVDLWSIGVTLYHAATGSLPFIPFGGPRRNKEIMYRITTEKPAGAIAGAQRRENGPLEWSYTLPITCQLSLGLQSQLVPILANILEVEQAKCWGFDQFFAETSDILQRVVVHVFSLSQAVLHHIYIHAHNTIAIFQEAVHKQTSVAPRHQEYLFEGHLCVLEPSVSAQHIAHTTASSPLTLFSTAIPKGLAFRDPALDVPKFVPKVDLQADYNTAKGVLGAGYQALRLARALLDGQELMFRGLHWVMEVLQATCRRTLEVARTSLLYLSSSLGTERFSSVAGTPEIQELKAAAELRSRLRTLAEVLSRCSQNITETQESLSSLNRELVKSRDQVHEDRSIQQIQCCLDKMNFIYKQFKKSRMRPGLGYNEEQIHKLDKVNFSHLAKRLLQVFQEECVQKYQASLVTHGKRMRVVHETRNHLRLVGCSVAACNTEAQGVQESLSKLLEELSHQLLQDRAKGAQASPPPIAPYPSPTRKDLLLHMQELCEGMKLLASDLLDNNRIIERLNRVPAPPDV
The conditions noted are these: at 0.1 µM.

The target of experiment [11] is T4, Inhibitor of nuclear factor kappa-B kinase subunit epsilon (Homo sapiens). The note with it: at 1 µM.
Experiment [12] addresses T5, Serine/threonine-protein kinase Nek1 (Homo sapiens) (UniProt Q96PY6).
T5 sequence (whole entry): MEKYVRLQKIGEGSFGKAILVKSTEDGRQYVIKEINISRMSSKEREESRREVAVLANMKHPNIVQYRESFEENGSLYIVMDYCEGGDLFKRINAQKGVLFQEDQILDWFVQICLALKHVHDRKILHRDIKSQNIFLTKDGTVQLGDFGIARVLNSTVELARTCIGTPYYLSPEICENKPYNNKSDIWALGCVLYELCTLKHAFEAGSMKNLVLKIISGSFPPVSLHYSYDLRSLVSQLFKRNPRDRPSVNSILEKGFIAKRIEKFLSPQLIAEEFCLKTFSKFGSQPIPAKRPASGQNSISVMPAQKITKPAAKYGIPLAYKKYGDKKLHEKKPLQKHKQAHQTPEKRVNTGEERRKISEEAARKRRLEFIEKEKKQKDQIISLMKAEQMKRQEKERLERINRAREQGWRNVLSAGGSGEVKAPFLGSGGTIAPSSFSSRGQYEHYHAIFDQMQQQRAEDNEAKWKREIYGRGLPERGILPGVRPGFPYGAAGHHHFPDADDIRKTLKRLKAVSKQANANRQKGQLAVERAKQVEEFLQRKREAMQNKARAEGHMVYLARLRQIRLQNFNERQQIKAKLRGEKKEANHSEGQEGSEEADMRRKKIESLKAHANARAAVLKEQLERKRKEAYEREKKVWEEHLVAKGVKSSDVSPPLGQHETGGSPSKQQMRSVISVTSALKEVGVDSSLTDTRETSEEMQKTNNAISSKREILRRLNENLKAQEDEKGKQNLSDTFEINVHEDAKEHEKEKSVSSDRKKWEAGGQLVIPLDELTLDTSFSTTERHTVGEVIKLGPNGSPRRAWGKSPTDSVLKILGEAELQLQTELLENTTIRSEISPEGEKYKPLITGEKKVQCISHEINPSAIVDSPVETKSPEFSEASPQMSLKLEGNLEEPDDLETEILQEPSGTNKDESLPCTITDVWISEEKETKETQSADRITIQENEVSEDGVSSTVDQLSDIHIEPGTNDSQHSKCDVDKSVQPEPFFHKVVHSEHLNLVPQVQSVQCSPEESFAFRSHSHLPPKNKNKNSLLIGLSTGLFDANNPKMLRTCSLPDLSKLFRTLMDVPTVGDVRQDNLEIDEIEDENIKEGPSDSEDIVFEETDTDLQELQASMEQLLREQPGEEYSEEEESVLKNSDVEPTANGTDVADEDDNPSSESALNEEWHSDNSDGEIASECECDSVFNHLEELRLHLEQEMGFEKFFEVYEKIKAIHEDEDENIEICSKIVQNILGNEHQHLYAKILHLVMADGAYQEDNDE
The conditions noted are these: at 0.1 µM.

Experiment [13] addresses T5, Serine/threonine-protein kinase Nek1 (Homo sapiens). The note with it: at 1 µM.
The target of experiment [14] is T6, Serine/threonine-protein kinase Nek2 (Homo sapiens) (UniProt P51955).
T6 sequence (whole entry): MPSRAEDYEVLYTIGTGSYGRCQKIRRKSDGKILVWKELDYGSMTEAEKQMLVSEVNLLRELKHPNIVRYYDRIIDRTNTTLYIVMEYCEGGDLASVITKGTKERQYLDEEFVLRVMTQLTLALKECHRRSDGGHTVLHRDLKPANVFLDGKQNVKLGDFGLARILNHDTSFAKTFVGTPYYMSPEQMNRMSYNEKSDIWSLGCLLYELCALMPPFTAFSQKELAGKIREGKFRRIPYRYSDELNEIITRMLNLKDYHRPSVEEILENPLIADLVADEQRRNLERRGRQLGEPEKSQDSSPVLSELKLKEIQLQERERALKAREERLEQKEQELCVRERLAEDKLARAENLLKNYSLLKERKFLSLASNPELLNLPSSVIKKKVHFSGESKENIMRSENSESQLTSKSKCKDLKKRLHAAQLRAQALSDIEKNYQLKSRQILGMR
The conditions noted are these: at 0.1 µM.

Experiment [15] addresses T6, Serine/threonine-protein kinase Nek2 (Homo sapiens). The note with it: at 1 µM.
The target in experiment [16] is Serine/threonine-protein kinase Nek6 (Homo sapiens) (UniProt Q9HC98). The note with it: at 0.1 µM.
The target is the same in experiment [17]. The conditions noted are these: at 1 µM.
Experiment [18] deals with Serine/threonine-protein kinase Nek7 (Homo sapiens) (UniProt Q8TDX7). The note with it: at 0.1 µM.
The target is the same in experiment [19]. The note with it: at 1 µM.
Experiment [20] concerns the target T7, Serine/threonine-protein kinase Nek9 (Homo sapiens) (UniProt Q8TD19).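 Note: reported value is the mean percent inhibition of NEK9.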
T7 sequence (whole entry): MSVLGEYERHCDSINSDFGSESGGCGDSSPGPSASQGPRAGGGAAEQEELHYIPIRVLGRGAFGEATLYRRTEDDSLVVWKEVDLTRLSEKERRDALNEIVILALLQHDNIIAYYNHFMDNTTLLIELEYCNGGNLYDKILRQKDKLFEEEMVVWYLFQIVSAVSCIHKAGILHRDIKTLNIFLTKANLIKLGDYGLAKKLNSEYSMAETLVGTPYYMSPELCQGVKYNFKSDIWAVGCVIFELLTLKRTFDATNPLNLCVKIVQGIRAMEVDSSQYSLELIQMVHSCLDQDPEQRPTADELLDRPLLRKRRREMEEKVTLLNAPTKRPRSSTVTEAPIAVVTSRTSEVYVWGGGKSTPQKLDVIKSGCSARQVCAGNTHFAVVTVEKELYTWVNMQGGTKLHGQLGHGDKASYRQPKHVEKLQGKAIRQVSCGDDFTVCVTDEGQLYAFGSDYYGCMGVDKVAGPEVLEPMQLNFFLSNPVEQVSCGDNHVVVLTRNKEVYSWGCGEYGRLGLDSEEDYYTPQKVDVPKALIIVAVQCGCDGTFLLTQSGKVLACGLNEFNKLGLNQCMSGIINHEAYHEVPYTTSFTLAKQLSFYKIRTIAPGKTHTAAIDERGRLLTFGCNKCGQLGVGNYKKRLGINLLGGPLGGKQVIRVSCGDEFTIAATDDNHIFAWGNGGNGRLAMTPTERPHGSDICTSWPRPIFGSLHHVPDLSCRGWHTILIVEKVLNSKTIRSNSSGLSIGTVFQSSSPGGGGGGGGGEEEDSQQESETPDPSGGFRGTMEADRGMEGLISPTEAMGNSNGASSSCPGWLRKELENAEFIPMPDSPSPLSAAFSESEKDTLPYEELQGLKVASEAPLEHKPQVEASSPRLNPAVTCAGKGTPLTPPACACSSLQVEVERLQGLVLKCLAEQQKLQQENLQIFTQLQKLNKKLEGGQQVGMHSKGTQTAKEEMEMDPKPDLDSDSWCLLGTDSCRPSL
The conditions noted are these: at 0.1 µM.

Casein kinase II subunit alpha (Homo sapiens), sequence (P68400 whole entry, looked up): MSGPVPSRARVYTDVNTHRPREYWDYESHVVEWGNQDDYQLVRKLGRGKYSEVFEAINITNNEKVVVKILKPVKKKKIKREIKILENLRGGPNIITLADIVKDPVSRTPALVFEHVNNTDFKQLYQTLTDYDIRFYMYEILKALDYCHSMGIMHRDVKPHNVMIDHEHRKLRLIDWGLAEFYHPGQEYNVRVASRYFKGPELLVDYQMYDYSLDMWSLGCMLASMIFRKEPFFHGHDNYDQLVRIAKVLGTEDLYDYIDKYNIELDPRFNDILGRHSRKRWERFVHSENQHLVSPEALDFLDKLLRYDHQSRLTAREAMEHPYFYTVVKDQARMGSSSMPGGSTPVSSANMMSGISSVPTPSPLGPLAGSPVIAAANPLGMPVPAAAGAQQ
Serine/threonine-protein kinase Nek7 (Homo sapiens), sequence (Q8TDX7 whole entry, looked up): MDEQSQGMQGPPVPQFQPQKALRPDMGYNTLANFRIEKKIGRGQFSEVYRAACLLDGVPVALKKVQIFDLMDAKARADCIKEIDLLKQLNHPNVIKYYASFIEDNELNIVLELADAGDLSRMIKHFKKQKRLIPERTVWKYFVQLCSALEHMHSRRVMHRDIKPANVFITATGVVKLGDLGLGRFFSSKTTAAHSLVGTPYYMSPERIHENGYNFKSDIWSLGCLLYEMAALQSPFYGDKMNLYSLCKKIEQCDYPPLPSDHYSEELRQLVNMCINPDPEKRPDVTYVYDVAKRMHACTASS
Serine/threonine-protein kinase Nek6 (Homo sapiens), sequence (Q9HC98 whole entry): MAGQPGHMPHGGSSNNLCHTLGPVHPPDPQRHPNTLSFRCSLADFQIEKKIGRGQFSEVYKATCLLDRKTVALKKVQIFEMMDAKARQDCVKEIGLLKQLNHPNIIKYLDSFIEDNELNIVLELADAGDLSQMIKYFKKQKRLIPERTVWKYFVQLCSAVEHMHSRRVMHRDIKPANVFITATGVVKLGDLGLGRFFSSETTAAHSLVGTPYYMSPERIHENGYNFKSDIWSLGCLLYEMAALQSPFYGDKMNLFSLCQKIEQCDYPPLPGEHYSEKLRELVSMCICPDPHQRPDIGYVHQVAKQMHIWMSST
Sphingosine kinase 1 (Homo sapiens), sequence (Q9NYA1 whole entry): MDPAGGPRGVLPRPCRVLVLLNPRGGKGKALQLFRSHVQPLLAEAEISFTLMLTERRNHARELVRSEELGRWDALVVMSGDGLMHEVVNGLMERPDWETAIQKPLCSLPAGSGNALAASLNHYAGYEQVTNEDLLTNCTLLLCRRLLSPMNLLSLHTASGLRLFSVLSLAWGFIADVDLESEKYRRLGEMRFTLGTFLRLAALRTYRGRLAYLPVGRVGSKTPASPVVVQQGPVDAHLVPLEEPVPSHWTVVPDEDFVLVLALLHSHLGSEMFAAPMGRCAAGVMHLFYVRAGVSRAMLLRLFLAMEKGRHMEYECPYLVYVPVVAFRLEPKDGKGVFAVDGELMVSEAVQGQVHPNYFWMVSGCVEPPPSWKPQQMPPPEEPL

In the case of `Cc1ccc(O)cc1Nc1ccnc2cc(-c3ccccn3)ccc12`, the inhibition in experiment [1] is 0.38%; in [2] it was 0.62%; in experiment [3] it was -0.19%; in experiment [4], 1.53%; in experiment [5], -1.39%; in experiment [6], 1.97%. In addition, the inhibition is -1.79% in experiment [7]; 6.75% in experiment [8]; 1.3% in experiment [9]; 5.73% in experiment [10]; 4.69% in [11]; 2.99% in experiment [12]. Moreover, the inhibition in experiment [13] was 2.32%; in experiment [14] it was 5.83%; in [15], 4.75%; in experiment [16], 5.8%; in experiment [17], -1.66%; in [18], 3.67%. For the same molecule, the inhibition amounted to 3.3% in experiment [19] and 2.78% in [20].
